Source: PubChem BioAssay (EPA / NIEHS)
Inconclusive results are not listed. Activity calls are given as the source filed them. The calls were made as follows, unless noted: active = hit-call score of the fitted dose curve at least 0.9, where 1 is the maximum; inactive = score below 0.9.

What was measured:
[1] = biological target: Glucocorticoid receptor (Homo sapiens) (UniProt P04150); assay: ATG_GR_TRANS: Attagene TRANS-FACTORIAL HepG2 Assay for human Glucocorticoid Receptor (GR) (AID 2282978; active = hit-call score of the fitted dose curve at least 0.9, where 1 is the maximum;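 also: activators score as hits since higher reporter transcript over DMSO is fitted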); conditions: HepG2 Attagene TRANS GR reporter, mRNA transcription
Sequence of Glucocorticoid receptor (Homo sapiens) (P04150 whole entry, looked up, the tested form may be a part): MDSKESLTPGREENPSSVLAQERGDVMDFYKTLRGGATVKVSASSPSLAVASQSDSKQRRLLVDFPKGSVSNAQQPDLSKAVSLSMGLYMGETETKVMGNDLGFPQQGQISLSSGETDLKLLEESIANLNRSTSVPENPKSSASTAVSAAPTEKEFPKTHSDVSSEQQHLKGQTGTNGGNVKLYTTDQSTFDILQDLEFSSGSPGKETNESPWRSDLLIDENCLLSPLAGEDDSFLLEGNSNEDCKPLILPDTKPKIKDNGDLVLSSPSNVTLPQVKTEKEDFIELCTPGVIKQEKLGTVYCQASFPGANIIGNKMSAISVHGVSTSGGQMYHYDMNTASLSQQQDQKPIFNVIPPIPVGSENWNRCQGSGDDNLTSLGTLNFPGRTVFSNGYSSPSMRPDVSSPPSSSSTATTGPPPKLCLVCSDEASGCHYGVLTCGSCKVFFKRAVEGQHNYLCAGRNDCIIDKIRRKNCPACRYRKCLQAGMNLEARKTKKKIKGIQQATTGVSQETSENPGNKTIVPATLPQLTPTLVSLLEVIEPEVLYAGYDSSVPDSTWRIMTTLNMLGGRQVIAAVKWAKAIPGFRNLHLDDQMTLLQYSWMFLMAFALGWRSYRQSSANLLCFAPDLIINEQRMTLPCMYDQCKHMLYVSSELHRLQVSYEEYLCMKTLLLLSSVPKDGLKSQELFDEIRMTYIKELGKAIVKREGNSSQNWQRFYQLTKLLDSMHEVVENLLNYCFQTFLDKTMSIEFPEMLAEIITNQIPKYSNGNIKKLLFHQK
Method in brief: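 Exogenous NR-GAL4 fusion activity was assessed through induced GAL4-UAS reporter transcripts in transfected human HepG2 cells, quantified after 24 h by RT-PCR and fluorescent capillary electrophoresis with DMSO as baseline.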

[2] = ATG_M_06_TRANS: Attagene TRANS-FACTORIAL HepG2 Assay for M06 Transcription Factor (Internal Marker) (AID 2282983; active = hit-call score of the fitted dose curve at least 0.9, where 1 is the maximum;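 also: reporter transcript level by RT-PCR then capillary electrophoresis fluorescence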); conditions: HepG2 Attagene TRANS M06 internal marker reporter
Method in brief: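 mRNA levels of a reporter transcript, quantified as FAM fluorescence on capillary electrophoresis, served as readout. HepG2 cells expressing exogenous GAL4-chimera reporter constructs were exposed for 24 h. Gain of signal over DMSO was evaluated.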

[3] = biological target: Nuclear receptor subfamily 4 group A member 2 (Homo sapiens) (UniProt P43354); assay: ATG_NURR1_TRANS: Attagene TRANS-FACTORIAL HepG2 Assay for human Nuclear Receptor Related Protein 1 (NURR1) (AID 2282985; active = hit-call score of the fitted dose curve at least 0.9, where 1 is the maximum); conditions: HepG2 Attagene TRANS reporter, mRNA readout
Sequence of Nuclear receptor subfamily 4 group A member 2 (Homo sapiens) (P43354 whole entry, looked up, the tested form may be a part): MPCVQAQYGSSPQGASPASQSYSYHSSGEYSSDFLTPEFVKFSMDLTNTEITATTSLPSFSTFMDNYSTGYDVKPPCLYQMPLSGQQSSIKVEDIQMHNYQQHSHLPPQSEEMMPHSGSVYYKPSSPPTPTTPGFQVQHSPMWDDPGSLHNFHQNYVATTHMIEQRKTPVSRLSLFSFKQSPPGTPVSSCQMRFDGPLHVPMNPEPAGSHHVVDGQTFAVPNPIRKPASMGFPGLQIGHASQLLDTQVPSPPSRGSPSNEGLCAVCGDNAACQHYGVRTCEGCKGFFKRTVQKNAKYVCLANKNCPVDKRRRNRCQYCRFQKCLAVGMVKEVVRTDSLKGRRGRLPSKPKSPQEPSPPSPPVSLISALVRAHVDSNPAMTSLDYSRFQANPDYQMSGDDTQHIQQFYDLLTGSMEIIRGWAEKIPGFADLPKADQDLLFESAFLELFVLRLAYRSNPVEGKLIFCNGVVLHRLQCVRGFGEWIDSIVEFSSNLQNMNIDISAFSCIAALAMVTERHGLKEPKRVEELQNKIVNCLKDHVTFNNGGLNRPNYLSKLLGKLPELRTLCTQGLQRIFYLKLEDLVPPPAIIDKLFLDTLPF
Method in brief: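 Read-out: reporter mRNA induction by RT-PCR plus capillary electrophoresis with fluorescence detection, after 24 h dosing of transfected HepG2 cells. Exogenous NR-Gal4 chimera activity drives GAL4-UAS reporter; activity fitted upward versus DMSO.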

[4] = biological target: Transcriptional activator Myb (Homo sapiens) (UniProt P10242); assay: ATG_Myb_CIS: Attagene CIS-FACTORIAL HepG2 Assay for human Myeloblastosis (Myb) Proto-Oncogene Transcription Factor (AID 2282986); conditions: HepG2 Attagene CIS-FACTORIAL Myb reporter transcription; actives raise or lower the signal
Sequence of Transcriptional activator Myb (Homo sapiens) (P10242 whole entry, looked up): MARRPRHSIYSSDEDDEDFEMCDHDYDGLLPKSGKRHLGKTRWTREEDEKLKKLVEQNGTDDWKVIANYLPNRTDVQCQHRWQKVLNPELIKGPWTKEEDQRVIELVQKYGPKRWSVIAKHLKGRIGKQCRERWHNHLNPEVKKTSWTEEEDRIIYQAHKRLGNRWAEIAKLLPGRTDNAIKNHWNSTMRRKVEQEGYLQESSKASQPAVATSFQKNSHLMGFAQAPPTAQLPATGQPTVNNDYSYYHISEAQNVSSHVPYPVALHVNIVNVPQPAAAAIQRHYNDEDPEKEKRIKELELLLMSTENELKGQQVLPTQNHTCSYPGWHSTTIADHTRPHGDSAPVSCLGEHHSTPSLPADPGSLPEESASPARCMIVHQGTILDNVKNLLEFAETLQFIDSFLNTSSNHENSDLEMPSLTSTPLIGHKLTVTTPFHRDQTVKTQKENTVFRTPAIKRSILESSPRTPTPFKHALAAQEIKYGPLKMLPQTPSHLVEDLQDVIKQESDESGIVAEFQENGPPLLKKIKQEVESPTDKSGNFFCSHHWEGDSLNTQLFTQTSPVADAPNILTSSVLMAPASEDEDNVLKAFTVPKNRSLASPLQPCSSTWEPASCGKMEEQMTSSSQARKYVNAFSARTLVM
Method in brief: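 In this HepG2 transient-transfection format, cis-regulated reporter mRNA is quantified 24 h post-dosing by RT-PCR with capillary electrophoresis, fitted bidirectionally to DMSO baseline.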

[5] = biological target: Nuclear respiratory factor 1 (Homo sapiens) (UniProt Q16656); assay: ATG_NRF1_CIS: Attagene CIS-FACTORIAL HepG2 Assay for human Nuclear Respiratory Factor 1 (NRF1) Orphan Gene (AID 2282987); conditions: HepG2 NRF1 cis-element reporter, Attagene multiplex; actives raise or lower the signal
Sequence of Nuclear respiratory factor 1 (Homo sapiens) (Q16656 whole entry, looked up): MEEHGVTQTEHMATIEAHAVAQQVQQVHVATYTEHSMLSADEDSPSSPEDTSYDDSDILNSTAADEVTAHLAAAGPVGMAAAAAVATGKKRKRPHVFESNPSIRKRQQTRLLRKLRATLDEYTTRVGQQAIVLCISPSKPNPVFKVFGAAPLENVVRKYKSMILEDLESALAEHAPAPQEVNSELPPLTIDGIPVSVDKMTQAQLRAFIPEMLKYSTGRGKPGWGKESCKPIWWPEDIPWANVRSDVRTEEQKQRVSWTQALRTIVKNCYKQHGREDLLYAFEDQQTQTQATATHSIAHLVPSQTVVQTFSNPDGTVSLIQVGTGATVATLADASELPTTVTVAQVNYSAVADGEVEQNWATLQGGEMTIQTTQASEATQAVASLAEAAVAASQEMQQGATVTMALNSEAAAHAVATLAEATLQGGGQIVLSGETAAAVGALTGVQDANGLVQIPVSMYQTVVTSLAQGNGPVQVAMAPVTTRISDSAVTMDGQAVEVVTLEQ
Method in brief: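 Using DMSO as baseline, gain- or loss-of-signal was fitted for reporter mRNA levels in HepG2 cells transiently transfected with cis-regulated reporter units. Samples were taken 24 h after dosing and read by RT-PCR with capillary electrophoresis.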

[6] = ATG_NFI_CIS: Attagene CIS-FACTORIAL HepG2 Assay for human Nuclear Factor I (NFI) (AID 2282989); conditions: HepG2 cis-regulatory reporter, NFI response element transcription; actives raise or lower the signal
Method in brief: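 Transient MRTU transfection of HepG2 → 24 h chemical dosing → total RNA, oligo(dT) RT → PCR, 6-FAM primer extension, HpaI cut → capillary electrophoresis. Endpoint fitted bidirectionally relative to DMSO.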

[7] = biological target: Myc proto-oncogene protein (Homo sapiens) (UniProt P01106); assay: ATG_Myc_CIS: Attagene CIS-FACTORIAL HepG2 Assay for human Myelocytomatosis (Myc) Proto-Oncogene Transcription Factor (AID 2282990); conditions: HepG2, Attagene cis-reporter transcription factor activity; actives raise or lower the signal
Sequence of Myc proto-oncogene protein (Homo sapiens) (P01106 whole entry, looked up): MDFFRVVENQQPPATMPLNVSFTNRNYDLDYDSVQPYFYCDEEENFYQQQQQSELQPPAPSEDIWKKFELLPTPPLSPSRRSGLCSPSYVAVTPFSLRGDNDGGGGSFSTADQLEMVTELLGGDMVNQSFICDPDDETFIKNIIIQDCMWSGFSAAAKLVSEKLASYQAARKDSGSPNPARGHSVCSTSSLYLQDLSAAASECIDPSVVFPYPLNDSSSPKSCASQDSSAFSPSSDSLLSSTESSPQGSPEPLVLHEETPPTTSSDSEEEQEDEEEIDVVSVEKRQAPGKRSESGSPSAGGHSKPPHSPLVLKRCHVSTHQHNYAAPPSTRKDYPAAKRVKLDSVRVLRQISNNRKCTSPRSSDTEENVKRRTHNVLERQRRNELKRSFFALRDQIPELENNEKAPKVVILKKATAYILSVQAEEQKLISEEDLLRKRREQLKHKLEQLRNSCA
Method in brief: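 Transiently transfected HepG2 cells bearing cis-promoter reporter units for endogenous transcription factors; 24 h exposure. Reporter mRNA measured by RT-PCR, 6-FAM primer extension, HpaI cut and capillary electrophoresis; bidirectional fit relative to DMSO.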

[8] = ATG_Oct_MLP_CIS: Attagene CIS-FACTORIAL HepG2 Assay for human Octamer-Binding Transcription Factor (Oct) (AID 2282993); conditions: HepG2 Attagene cis-factorial Oct reporter, mRNA; actives raise or lower the signal
Method in brief: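 Transient MRTU transfection of HepG2 → 24 h compound treatment → RNA isolation, reverse transcription, PCR → 6-FAM primer extension, HpaI digest → capillary electrophoresis. Activity fitted both directions against DMSO.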

[9] = biological target: Cellular tumor antigen p53 (Homo sapiens) (UniProt P04637); assay: ATG_p53_CIS: Attagene CIS-FACTORIAL HepG2 Assay for human p53 Transcription Factor (AID 2282994); conditions: HepG2 p53 cis-element reporter, Attagene mRNA; actives raise or lower the signal
Sequence of Cellular tumor antigen p53 (Homo sapiens) (P04637 whole entry, looked up): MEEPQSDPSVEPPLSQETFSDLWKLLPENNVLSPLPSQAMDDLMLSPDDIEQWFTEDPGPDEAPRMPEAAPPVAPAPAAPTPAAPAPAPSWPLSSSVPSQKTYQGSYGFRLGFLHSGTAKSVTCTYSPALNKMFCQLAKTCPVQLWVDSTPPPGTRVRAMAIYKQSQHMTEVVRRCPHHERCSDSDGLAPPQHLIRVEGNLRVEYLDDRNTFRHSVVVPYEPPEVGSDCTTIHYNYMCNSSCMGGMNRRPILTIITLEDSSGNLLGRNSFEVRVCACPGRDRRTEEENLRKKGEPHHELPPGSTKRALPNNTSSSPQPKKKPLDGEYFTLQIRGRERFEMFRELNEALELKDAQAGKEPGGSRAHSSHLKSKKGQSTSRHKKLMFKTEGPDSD
Method in brief: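 Transiently transfected HepG2 (multiple cis reporter transcription units); exposure 24 h; reporter RNA via RT-PCR, 6-FAM extension, 2 h HpaI digest at 37 C, CE detection; DMSO baseline.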

[10] = biological target: Hepatocyte nuclear factor 4-alpha (Homo sapiens) (UniProt P41235); assay: ATG_HNF4a_TRANS: Attagene TRANS-FACTORIAL HepG2 Assay for human Hepatocyte Nuclear Factor 4 alpha (HNF4a) (AID 2282982; active = hit-call score of the fitted dose curve at least 0.9, where 1 is the maximum); conditions: HepG2 HNF4a transactivation reporter, mRNA readout
Sequence of Hepatocyte nuclear factor 4-alpha (Homo sapiens) (P41235 whole entry, looked up): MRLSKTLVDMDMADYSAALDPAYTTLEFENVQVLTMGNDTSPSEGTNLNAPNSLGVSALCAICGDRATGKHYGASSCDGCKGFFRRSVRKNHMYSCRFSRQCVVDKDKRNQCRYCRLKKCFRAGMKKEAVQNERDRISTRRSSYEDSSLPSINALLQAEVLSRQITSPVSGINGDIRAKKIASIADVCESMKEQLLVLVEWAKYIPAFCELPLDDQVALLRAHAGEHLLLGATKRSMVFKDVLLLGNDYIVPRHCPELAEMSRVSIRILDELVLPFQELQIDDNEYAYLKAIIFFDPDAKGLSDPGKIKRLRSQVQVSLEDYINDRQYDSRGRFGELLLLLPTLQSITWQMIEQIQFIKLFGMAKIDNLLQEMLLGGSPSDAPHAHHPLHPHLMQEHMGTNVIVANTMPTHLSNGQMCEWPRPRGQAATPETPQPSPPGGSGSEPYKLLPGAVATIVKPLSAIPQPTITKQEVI
Method in brief: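 Transient MRTU transfection of HepG2, 24 h dosing. Readout: reporter mRNA via RT-PCR + capillary electrophoresis, fluorescence; activity fit upward relative to DMSO control.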

[11] = ATG_NF_kB_CIS: Attagene CIS-FACTORIAL HepG2 Assay for human Nuclear Factor Kappa B (NF-kB) (AID 2282991); conditions: HepG2 Attagene cis-factorial NF-kB reporter mRNA; actives raise or lower the signal
Method in brief: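 Endpoint from a 52-component multiplexed HepG2 reporter panel: cis-regulated transcription units transiently transfected, 24 h dosing, reporter mRNA quantified by RT-PCR and capillary electrophoresis, scored as increase or decrease against DMSO.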

[12] = ATG_NRF2_ARE_CIS: Attagene CIS-FACTORIAL HepG2 Assay for human Nuclear Factor Erythroid 2 Related Factor 2 (NFR2) response to Antioxidant Response Elements (ARE) (AID 2282992); conditions: HepG2 Attagene ARE/NRF2 reporter, transcription factor activity; actives raise or lower the signal
Method in brief: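 Fluorescence intensity of reporter-specific cDNA fragments, separated by capillary electrophoresis, reflects mRNA induction in transfected HepG2 cells at 24 h. Activity is fitted bidirectionally, DMSO serving as baseline.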

[13] = ATG_M_32_TRANS: Attagene TRANS-FACTORIAL HepG2 Assay for M32 Transcription Factor (Internal Marker) (AID 2282984; active = hit-call score of the fitted dose curve at least 0.9, where 1 is the maximum;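 also: transcript level of a background control reporter unit measured by RT-PCR and capillary electrophoresis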); conditions: HepG2 Attagene TRANS M32 internal marker reporter
Method in brief: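 Read-out: fluorescent reporter cDNA fragments resolved by capillary electrophoresis after RT-PCR of total RNA. Transfected HepG2 cells were exposed to chemical for 24 h. Activity scored in the positive direction relative to DMSO.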

[14] = BSK_3C_TissueFactor: BioMAP Diversity Plus: 3C Assay for Tissue Factor Biomarker Activity (AID 2282997); conditions: BioMAP 3C HUVEC, tissue factor biomarker readout; actives raise or lower the signal
Method in brief: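 Tissue Factor measured by ELISA, 24 h after treatment of primary HUVEC in the BioMAP 3C setting.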

[15] = BSK_3C_uPAR: BioMAP Diversity Plus: 3C Assay for Urokinase-type plasminogen activator receptor (uPAR) Biomarker Activity (AID 2282998); conditions: BioMAP 3C HUVEC, uPAR biomarker ELISA; actives raise or lower the signal
Method in brief: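 ELISA readout of uPAR on human vascular endothelium (umbilical vein primary cells), taken 24 h after chemical dosing. Increases and decreases are both fitted relative to DMSO vehicle.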

[16] = BSK_3C_VCAM1: BioMAP Diversity Plus: 3C Assay for Vascular cell adhesion molecule 1 (VCAM1) Biomarker Activity (AID 2282999); conditions: BioMAP 3C HUVEC, VCAM1 ELISA, cytokine-stimulated; actives raise or lower the signal
Method in brief: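 HUVEC primary cells, 24 h compound exposure; VCAM-1 by ELISA; gain/loss of signal fitted bidirectionally vs DMSO baseline.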

[17] = BSK_4H_Eotaxin3: BioMAP Diversity Plus: 4H Assay for Eotaxin 3 Biomarker Activity (AID 2283000); conditions: primary human endothelial cells (HUVEC); actives raise or lower the signal;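 also: CCL26 protein level quantified by ELISA in parallel with SRB cytotoxicity check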
Method in brief: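 Eotaxin-3 (CCL26) levels were measured by ELISA in HUVEC primary cultures 24 h post-dosing. Gain or loss of signal was fitted in both directions, with DMSO serving as baseline and negative control.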

[18] = biological target: Bile acid receptor (Homo sapiens) (UniProt Q96RI1); assay: ATG_FXR_TRANS: Attagene TRANS-FACTORIAL HepG2 Assay for Farnesoid X Receptor (FXR) (AID 2282979; active = hit-call score of the fitted dose curve at least 0.9, where 1 is the maximum;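 also: hits raise reporter mRNA above DMSO so AC50 marks FXR activation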); conditions: HepG2 Attagene TRANS FXR-GAL4 reporter transcription
Sequence of Bile acid receptor (Homo sapiens) (Q96RI1 whole entry, looked up, the tested form may be a part): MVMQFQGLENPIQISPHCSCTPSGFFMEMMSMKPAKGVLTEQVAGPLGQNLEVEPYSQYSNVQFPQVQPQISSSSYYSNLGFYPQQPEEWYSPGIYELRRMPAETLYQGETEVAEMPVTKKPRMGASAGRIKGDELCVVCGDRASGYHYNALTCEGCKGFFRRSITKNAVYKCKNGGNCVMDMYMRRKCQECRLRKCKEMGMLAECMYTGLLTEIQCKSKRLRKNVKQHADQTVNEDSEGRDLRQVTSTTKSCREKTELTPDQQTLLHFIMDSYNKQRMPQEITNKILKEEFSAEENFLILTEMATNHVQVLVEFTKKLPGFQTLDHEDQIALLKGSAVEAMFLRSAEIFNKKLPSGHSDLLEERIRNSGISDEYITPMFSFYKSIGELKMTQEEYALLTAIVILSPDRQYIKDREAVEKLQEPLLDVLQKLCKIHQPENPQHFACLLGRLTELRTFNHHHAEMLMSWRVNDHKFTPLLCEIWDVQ
Method in brief: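 HepG2 cells were transiently transfected with GAL4-UAS reporters driven by chimeric NR-Gal4 proteins and dosed for 24 h. Reporter mRNA was quantified by RT-PCR, fluorescent labelling, HpaI digestion and capillary electrophoresis, with gain of signal scored versus DMSO.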

[19] = biological target: Oxysterols receptor LXR-alpha (Homo sapiens) (UniProt Q13133); assay: ATG_LXRa_TRANS: Attagene TRANS-FACTORIAL HepG2 Assay for human Liver X Receptor alpha (LXRa) (AID 2282980; active = hit-call score of the fitted dose curve at least 0.9, where 1 is the maximum); conditions: HepG2 Attagene TRANS reporter, LXRa transactivation
Sequence of Oxysterols receptor LXR-alpha (Homo sapiens) (Q13133 whole entry, looked up, the tested form may be a part): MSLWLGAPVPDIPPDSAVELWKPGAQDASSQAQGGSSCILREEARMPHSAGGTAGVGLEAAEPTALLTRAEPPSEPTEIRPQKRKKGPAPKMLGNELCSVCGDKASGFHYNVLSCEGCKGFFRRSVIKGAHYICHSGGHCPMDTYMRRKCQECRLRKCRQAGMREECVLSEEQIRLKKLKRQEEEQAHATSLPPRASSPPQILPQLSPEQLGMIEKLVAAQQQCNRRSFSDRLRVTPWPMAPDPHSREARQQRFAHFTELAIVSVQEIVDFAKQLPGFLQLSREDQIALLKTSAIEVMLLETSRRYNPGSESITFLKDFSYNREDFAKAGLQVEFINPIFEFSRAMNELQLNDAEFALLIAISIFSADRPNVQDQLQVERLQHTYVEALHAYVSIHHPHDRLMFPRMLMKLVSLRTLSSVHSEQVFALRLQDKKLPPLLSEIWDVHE
Method in brief: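 HepG2 cells transiently transfected with GAL4-UAS reporter units for chimeric NR-Gal4 proteins, exposed to chemicals for 24 h. Reporter mRNA quantified by RT-PCR and capillary electrophoresis; gain of signal fitted relative to DMSO.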

Measured: outcome

CO[Si](C)(OC)c1ccccc1
inactive: [1] | [2] | [3] | [4] | [5] | [6] | [7] | [8] | [9]

O=C(O)c1cccc([N+](=O)[O-])c1
inactive: [1] | [10] | [2] | [5] | [6] | [7] | [11] | [12] | [8] | [9]

O=C(O)CCCCCCCCCCC(=O)O
inactive: [1] | [10] | [2] | [4] | [5] | [6] | [7] | [11] | [8]

FC1(F)C(F)(F)C(F)(F)C2(F)C(F)(C1(F)F)C(F)(F)C(F)(F)C1(F)C(F)(F)C(F)(F)C(F)(F)C(F)(F)C12F (configuration not stated)
not listed: [3] | [13] | [14] | [15] | [16] | [17] | [18] | [19]
inactive: all other assays above

CCCCC(CC)COCCC#N (configuration not stated)
not listed: [9] | [10] | [18] | [19]
inactive: all other assays above

C=CCOC(=O)CCC1CCCCC1
not listed: [1] | [3] | [8] | [11] | [12]
inactive: all other assays above

CCC(C)(O)CCC=C(C)C (configuration not stated)
inactive: [1] | [2] | [3] | [4] | [5] | [6] | [7] | [11] | [12] | [8]

S=C(S)NCCNC(=S)S
inactive: [1] | [2] | [13] | [4] | [5] | [6] | [7] | [8]

Cc1ccc2n[nH]nc2c1
not listed: [3] | [4] | [10] | [18] | [19]
inactive: all other assays above

NCCOCCO
inactive: [1] | [10] | [5] | [7] | [12] | [8] | [9]

N#Cc1ccccc1
not listed: [3] | [13] | [14] | [15] | [16] | [17] | [18] | [19]
inactive: all other assays above

Cc1ccc(C(C)C)cc1O
inactive: [1] | [10] | [2] | [13] | [5] | [6] | [7] | [11] | [12]
